Shown are actives, neighbours in structure and some others; about 1.5% of the full set was active somewhere.
eIF4E 4G PPI: eIF4E–eIF4G protein interaction inhibitors, primary screen, biochemical, uHTS, TR-FRET, eIF4GI fragment; TR-FRET eIF4E-eIF4GI(517-606) binding, 2 h; inhibition, % at 21.7 µM; actives 0.37% (n = 220,000);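 active = inhibition above about 30%, limit read from the data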
PABP polyA inh: PABP poly(A) RNA binding inhibitors, primary screen, biochemical, fluorescence polarization, uHTS; Polyadenylate-binding protein 1 (Homo sapiens), P11940; calls only at 35 µM; actives 1% (n = 290,000); AID 2014, 2009;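 note: calls also rest on retests at 20 µM and on dose response follow-up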
PABP1 MLLE inh: inhibitors of PABP1 MLLE–PAM2 peptide binding, primary screen, biochemical, fluorescence polarization, FITC-PAM2, GST-MLLE; inhibition, % at 20 µM; actives 0.36% (n = 360,000); in the data active = inhibition above about 35%, passing the limit was not always enough
eIF4H inh: human eIF4H binding inhibitors, primary screen, translation initiation inhibitor project, biochemical, uHTS, fluorescence polarization; inhibition, % at 35 µM; Eukaryotic translation initiation factor 4H (Homo sapiens), Q15056; actives 0.94% (n = 290,000); eIF4H fluorescence polarization binding assay;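 note: calls also rest on retests at 20 µM and on dose response follow-up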
Hits are given with their value; 0 = inactive; ? = inconclusive; - = not tested or not shown; + = active, no number; [ ] = dose if it differs, or a comment. Unless noted, the rule behind the calls is not given here.

SMILES	eIF4E 4G PPI	PABP polyA inh	PABP1 MLLE inh	eIF4H inh
N#C/C(=C\c1ccc(-c2ccccc2[N+](=O)[O-])o1)C(=O)N1CCOCC1	0	0	0	61
CCOC(=O)CCCCCC(=O)Nc1ccc2c(c1)C(=O)N([C@@H](C)CO)C[C@H](C)[C@H](CN(C)C(=O)c1ccccc1)OCCCC[C@H](C)O2	-	-	0	-
CCCCN(C)c1c(C)nc2ccc(C(=O)N3CCN(C(C)=O)CC3)cn12	-	-	0	-
CN(C)c1cccc(NC2=CC(=[N+]3CCOCC3)CC(C)(C)C2)c1	0	+	0	0
CC1(C(=O)NS(=O)(=O)c2ccccc2Cl)CCN1C(=O)c1ccccc1 (configuration not stated)	-	-	0	-
Cc1ccc(NC(=O)c2cc(-c3ccco3)nc3ccccc23)cc1S(=O)(=O)N1CCOCC1	0	+	0	66
CCCCCCNC(=O)N[C@H](C(=O)NCCC[C@H]1CN2C(=NC[C@H]2C)N1CCC(c1ccccc1)c1ccccc1)C(C)O (some centres not stated)	53	0	-	0
CCc1cc(-c2cnnn2Cc2ccccc2)ccc1-c1cn(CC(C)C)nn1	-	-	0	-
COCCCNc1nc2ccccc2nc1NS(=O)(=O)c1cccc(Cl)c1	-	0	43	0
O=C(CCCN1C(=O)/C(=C/c2ccccc2)SC1=S)Nc1ccc(C(=O)O)c(O)c1	-	0	0	0
C=CCn1c(SCC(=O)N2CCOCC2)nc2scc(-c3ccco3)c2c1=O	0	+	0	66
COc1cccc(Nc2ccc(N3CCCCC3)cc2)c1OC	-	-	60	-
CN(C)c1ccc(C2Nc3cccc4cccc(c34)N2)cc1	-	0	0	0
CCN(c1ccccc1)S(=O)(=O)c1ccc(OC)c(NC(=O)c2ccco2)c1	-	-	0	-
CC(=O)Nc1cccc(-c2ccnc3c2CC(C(=O)NCCC(F)(F)F)O3)c1 (configuration not stated)	-	-	0	-
CC1=C(C(=O)N2CCOCC2)CC(CC(=O)NCCCN(C)C)C(=O)N1Cc1ccc(F)cc1 (configuration not stated)	-	-	0	-
CC(C)(C)c1ccc(S(=O)(=O)N2CCN(C3CCCC3)CC2)cc1	-	0	0	0
N#CC1=C2N=C(N)c3ccccc3N2C2=C(C(=O)CCC2)C1c1ccc(F)cc1 (configuration not stated)	94	0	0	0
CC1CC2(CCCC2)N(C(=O)N(C)C)c2ccc(F)cc21 (configuration not stated)	-	0	0	0
COCCN(CCOC)Cc1c(O)ccc2c1O/C(=C\c1ccco1)C2=O	-	+	0	91
CC1Sc2ccc(C#N)cc2N(Cc2cccc(C(F)(F)F)c2)C1=O (configuration not stated)	-	-	0	-
Cn1c(Cc2c[nH]c3ccccc23)n[nH]c1=S	0	0	0	6.5
C/C(O)=c1/c(=O)nc2cccc3c2=c1c1ccccc1c3=O	-	?	47	?
O=C(NC(Cc1ccccc1)C(=O)O)/C(=C\c1ccccc1F)NC(=O)c1ccccc1 (configuration not stated)	0	0	0	0
CC(C)c1ccc(CC(=O)N2CCC2(C)C(=O)NS(=O)(=O)c2ccc(Cl)s2)cc1 (configuration not stated)	-	-	0	-
SMILES	eIF4E 4G PPI	PABP polyA inh	PABP1 MLLE inh	eIF4H inh
CCNc1nc2[nH]c(=O)c3c(c2s1)OC(N)=C(C#N)C3c1ccc(C)cc1 (configuration not stated)	0	+	0	?
Cn1c(=O)c(NCCc2ccccc2)c2c3c(cccc31)C(=O)c1ccccc1-2	0	+	0	127.5
COCCn1cnnc1SCC(=O)Nc1ccccc1C(=O)Nc1ccc2c(c1)OCO2	0	0	0	5.6
Cc1nc2cc(NC(=O)C3COc4ccccc4O3)ccc2s1 (configuration not stated)	0	+	0	0
CC(/C=N/NC(=O)CSc1nnc(SCc2ccccc2)s1)=C\c1ccco1	0	+	0	69
COCCCN1CN(Cc2ccccc2)CNC1=S	0	0	0	0.6
CCc1c(C)sc(NC(=O)c2cc(C3CC3)on2)c1C#N	0	0	36.4	0
COc1ccc(-c2ccc(SCC(=O)Nc3nnc(C)s3)nn2)cc1	0	+	0	54.8
CC(=O)NC(Cc1ccccc1)C(=O)OCC(=O)c1ccc(Cl)cc1 (configuration not stated)	0	+	0	+
COCCn1c(C)cc(/C=C2/SC(=O)N(C(C)C(=O)OC)C2=O)c1C (configuration not stated)	0	0	0	0
O=C(COC(=O)c1ccc(Cl)c(S(=O)(=O)N2CCCCCC2)c1)NCc1ccccc1	-	-	0	-
Cc1cccc(C)c1NC(=O)CN1C(=O)S/C(=C\c2cccn2-c2cccc(C(=O)O)c2)C1=O	0	+	0	80
c1ccc2c(c1)nnn2Cc1nnc2sc(-c3ccc4c(c3)OCCO4)nn12	0	0	41.1	0
O=C(O)COc1ccccc1/C=N/NC(=O)c1cccc(S(=O)(=O)N2CCOCC2)c1	0	0	0	2.2
CN(C(=O)CSc1nnc(-c2cccnc2)n1-c1ccccc1F)C1CCS(=O)(=O)C1 (configuration not stated)	0	+	0	39
O=C(Nc1ccccc1OC(F)F)c1cc2c(s1)CCC2	0	0	0	84
O=C(Nc1nnc([C@H]2C[C@H](O)[C@@H](CO)O2)s1)NC(c1ccccc1)c1ccccc1	-	-	0	-
COCCOC(=O)c1[nH]c2c(c1C)C(=O)CC(c1ccccc1)C2 (configuration not stated)	0	0	0	0
CC(/C=N/NC(=O)c1ccc(CN2c3cccc4cccc(c34)S2(=O)=O)cc1)c1ccccc1 (configuration not stated)	0	0	0	0
CN(C)c1cccc(C(=O)OCc2cc(=O)oc3cc(O)ccc23)c1	0	+	0	88
COc1cccc(-c2nc(=S)c3c(o2)CCCC3)c1	0	0	45.3	0
COc1ccc(NC(=O)c2ccc(-n3cncn3)c([N+](=O)[O-])c2)cc1	0	+	0	0
O=C(CC[C@H]1O[C@@H](n2ccc(=O)[nH]c2=O)[C@H](O)[C@@H]1O)NCC(c1ccccc1)c1ccccc1	-	-	0	-
N#Cc1c(NC(=O)C2CC(c3ccccc3O)=NO2)sc2c1CCC2 (configuration not stated)	0	0	39.7	0
O=C(COc1ccccc1)Nc1nnc(-c2ccco2)o1	0	+	0	0
SMILES	eIF4E 4G PPI	PABP polyA inh	PABP1 MLLE inh	eIF4H inh
Cc1nc2cc(C(=O)O)ccc2s1	-	0	39	0
CC(C)(C)CN1CCNC(=O)C1CC(=O)NCCN1CCCc2ccccc21 (configuration not stated)	0	0	0	57.8
O=C(Oc1ccc(=O)n(-c2ccccc2)n1)c1cccc(Cl)c1	33.1	0	0	0
Cn1c(/C=N/NC(=O)c2ccccc2)nc2ccccc21	0	0	0	0
COc1cccc(F)c1C(=O)NC(=O)Nc1ccc2nc(C)oc2c1	0	+	0	0
COC(=O)CSc1[nH]c2ccccc2c1[N+](=O)[O-]	0	0	39	0
O=C(COC(=O)c1cc2c(s1)CCC2)Nc1ccc(F)cc1	0	+	0	97
Cc1cc(C(=O)N2CCC2(C)C(=O)NS(=O)(=O)c2cccc(Cl)c2)nn1C (configuration not stated)	-	-	0	-
Cc1[nH]n(-c2ccccc2)c(=O)c1N=Nc1ccc2c(c1)OCO2	0	0	0	0

Screening data deposited in PubChem BioAssay by several laboratories.
